Out of some 1,200 compounds screened, about 290 (24%) were called active. Another 9% or so got no clear call; they are omitted. A selection follows. Potency and affinity values are given separately. Unmarked numbers belong to inactive results. No rule for the calls is given here.

The results in this text go back to PubChem BioAssay AID504882 (Broad Institute, 2011).

The nature of the test: cytotoxicity in EBV lymphoblastoid cells, dose response, cytotoxicity control, cell-based, plate reader, cherry-picks, set 2 (AID 504882).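 Also: 0% = neutral control wells and -100% = positive control wells.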 Conditions: EBV lymphoblastoid cells (LCL) viability; series mostly up to 19.5 µM; activity change, negative = cytotoxicity: at the top concentration.
As to `O=C(N1CCOCC1)N1CCN(S(=O)(=O)c2ccc(Cl)cc2)C1`, the “activity change, negative = cytotoxicity” value is 14.1%.

As for `Cc1cccc(/C=N/NC(=O)CNc2cccc3ccccc23)n1`, the “activity change, negative = cytotoxicity” value is 13%.

For the molecule `O=C(O)c1ccc(C=NNC(=O)c2cccc3ccccc23)cc1`, the “activity change, negative = cytotoxicity” value was 11.4%.

For the molecule `COc1ccc(-c2[nH]ncc2/C=N\NS(=O)(=O)c2ccc(Cl)cc2)cc1`, the “activity change, negative = cytotoxicity” value is 18.6%.

Regarding `CCN(c1ccccc1)S(=O)(=O)c1ccc(Cl)c(NC(=O)Nc2ccc(Cl)cc2C#N)c1`, the “activity change, negative = cytotoxicity” value was -10.7%.

With `O=[N+]([O-])c1ccc(Cl)c(S(=O)(=O)NCC2CCCO2)c1` (centres undefined), the “activity change, negative = cytotoxicity” value was 15.1%.

Consider `CCOc1ccc(OCc2cccc(C(=O)N3CCCCCC3)c2)cc1`, for which the “activity change, negative = cytotoxicity” value is -1.66%.

`COc1ccc(C(=O)NCCN2CCOCC2)cc1[N+](=O)[O-]`: the “activity change, negative = cytotoxicity” value is 24.8%.

Take `COc1cccc(/C=C2\SC(=S)N(CCC(=O)NCCc3ccc(O)cc3)C2=O)c1`: the “activity change, negative = cytotoxicity” value is -16.3%.

Consider `COc1ccc(C(=O)Nn2c(SCC(=O)c3ccc(Cl)cc3)nc3ccccc3c2=O)cc1`, for which the “activity change, negative = cytotoxicity” value was -13.5%.

In the case of `COc1ccc(C(=O)NCCNc2nc3cc(C)c(C)cc3cc2C)cc1`, the “activity change, negative = cytotoxicity” value is -19.9%.

`COc1ccc(-c2cc3c(=O)n(CC(=O)NCCCN4CCN(Cc5ccccc5)CC4)ncn3n2)cc1`: the “activity change, negative = cytotoxicity” value was 14.3%.

As to `Cc1cccc(C)c1Nc1nc2ccccc2o1`, the “activity change, negative = cytotoxicity” value is 22.6%.

Consider `O=c1[nH]c(Nc2nc3ccccc3o2)nc2c1CCCC2`, for which the “activity change, negative = cytotoxicity” value is 2.31% [at 6.8 µM].

Consider `COc1ccc(-n2c(C)c(C(C)=O)c3cc(OC(C)=O)ccc32)cc1`, for which the “activity change, negative = cytotoxicity” value was 2.71%.

As for `CC(=O)Nc1ccc(OCCCNC(=O)c2c(-c3ccccc3)noc2C)cc1`, the “activity change, negative = cytotoxicity” value is 9.93%.

Regarding `COc1ccccc1NC(=O)Cn1nnc(-c2ccccc2NS(=O)(=O)c2ccccc2)n1`, the “activity change, negative = cytotoxicity” value was -15.3%.

Take `CCN(CC)Cc1cc(Nc2ccnc3cc(Cl)ccc23)ccc1O`: the “activity change, negative = cytotoxicity” value is -7.97%.

On to `O=C1CSC(=S)N1Cc1ccccc1`, for which the “activity change, negative = cytotoxicity” value was 0.821%.

For the molecule `CC(=O)O[C@H]1CC[C@@]2(C)C(=CC[C@H]3[C@@H]4CC[C@H](C(C)=O)[C@@]4(C)CC[C@@H]32)C1`, the “activity change, negative = cytotoxicity” value is 16.2%.

Consider `Cc1ccc(N=c2c([N+](=O)[O-])nn(-c3ccc4c(c3)OCCO4)n2O)cc1F`, for which the “activity change, negative = cytotoxicity” value is 18.8% [at 6.8 µM].

As to `COCCNC(=O)C(=O)NCC1OCCN1C(=O)c1ccc(Cl)cc1` (centres undefined), the “activity change, negative = cytotoxicity” value was 35.3%.

As for `CCCn1c(C)cc(C(=O)COC(=O)c2ccc[nH]c2=O)c1C`, the “activity change, negative = cytotoxicity” value is 13.9%.

Consider `COc1cc2oc(=O)cc(-c3ccc(-c4ccc(N(C)C)cc4)cc3)c2c(OC)c1OC`, for which the “activity change, negative = cytotoxicity” value was 13.8%.

Take `Cc1nn(CCCC(=O)Nc2cccnc2Cl)c(C)c1[N+](=O)[O-]`: the “activity change, negative = cytotoxicity” value is 10.4%.

Take `Cc1sc2nc(SCC(=O)OC(C)C)n(C)c(=O)c2c1C`: the “activity change, negative = cytotoxicity” value was 3.72%.

In the case of `COCCn1c(C)cc(C(=O)COC(=O)c2n[nH]c3ccccc23)c1C`, the “activity change, negative = cytotoxicity” value was 8.34%.

For the molecule `Cc1nn(C(C)(C)C)c(C)c1/C=N/OC(=O)Nc1ccc(Cl)c(Cl)c1`, the “activity change, negative = cytotoxicity” value is 2.85%.

Turning to `CCCCCCCCOC(=O)/C=C/c1c(C)[nH]c(=O)[nH]c1=O`, the “activity change, negative = cytotoxicity” value was 31.3%.
